The campaign covered roughly 72,000 compounds. About 710 (0.99%) were called active. About 7% were inconclusive and are not listed. Calls follow the shape of the dose curve; as a rule, active = well fitted inhibition curve with a large enough effect; inconclusive = small, poorly fitted or top-dose-only effect; inactive = no such curve, though single readings can be large or run the other way. This excerpt belongs to a sample that is enriched for actives.
Assay: qHTS Assay for Inhibitors of the ERK Signaling Pathway using a Homogeneous Screening Assay; also: nearly all actives have a fitted effect of over 55% in size
Details: HEK293-V1b, vasopressin-stimulated pERK AlphaScreen; series mostly up to 57.5 µM; activity, negative = inhibition: at the top concentration
Summary of the method: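 Phosphorylated ERK1/2 detected via AlphaScreen bead proximity in lysates of V1b-expressing HEK293 cells given 25 nM vasopressin for 5 min after 30 min compound exposure (37 °C). AC50 from Hill equation; basal DMSO 0%, vasopressin 100%.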
% is scaled to controls: 0 for no effect and ±100 for the full control effect; potency is read from the fitted curve at half-maximal effect.

Row | SMILES | activity, negative = inhibition | Potency
1 | Cc1c(O)cc(O)c2c(=O)c(-c3ccc(O)cc3)coc12 | 10.2% (inactive) | –
2 | O=C(NC1CCCCC1)C1c2ccccc2C(=O)N1Cc1ccco1 (stereo unspecified) | -23.9% (inactive) | –
3 | Cc1oc2nc(SCC(=O)NCc3cccnc3)nc(N)c2c1C | -19.1% (inactive) | –
4 | NCCCNCCCCN(CCCN)/[N+]([O-])=N/O | -1.46% (inactive) | –
5 | CCC(C)C(N)C1=NC(C(=O)NC(CC(C)C)C(=O)NC(CCC(=O)O)C(=O)NC(C(=O)NCCCCC2NC(=O)C(CC(N)=O)NC(=O)C(CC(=O)O)NC(=O)C(Cc3cnc[nH]3)NC(=O)C(Cc3ccccc3)NC(=O)C(C(C)CC)NC(=O)C(CCCN)NC2=O)C(C)CC)CS1 (stereo unspecified) | -1.35% (inactive) | –
6 | COCCn1c(=O)c(-c2cc(F)cc(F)c2)nc2cncnc21 | 0.136% (inactive) | –
7 | N#CC1=C(N)Oc2cc(O)ccc2C1C1CCCCC1 (stereo unspecified) | – | 25.1 µM (active)
8 | O=C1OC(C(O)CO)C(O)=C1O (stereo unspecified) | 2.19% (inactive) | –
9 | CN(CCOc1ccc(CC2SC(=O)NC2=O)cc1)c1ccccn1 (stereo unspecified) | 23.1% (inactive) | –
10 | Cn1c(=O)c(-c2ccccc2)nc2cnc(N3CCNCC3)nc21 | -3.93% (inactive) | –
11 | COC(=O)[C@@]1(Cc2ccccc2)[C@H]2c3cc(C(=O)N4CCCC4)n(Cc4ccc(C)o4)c3C[C@H]2CN1C(=O)c1ccccc1 | -4.58% (inactive) | –
12 | O=C(c1ccco1)N1CCN(C(=O)C2CC(c3ccc(Cl)c(Cl)c3)=NO2)CC1 (stereo unspecified) | – | 20 µM (active)
13 | O=C(O)c1c(Br)c(Br)c(Br)c(Br)c1C1c2ccc(O)cc2Oc2cc(O)ccc21 | -24.2% [at 11.5 µM] (inactive) | –
14 | C[C@@H](N)[C@@H](C)Cc1ccccc1 | -2.1% [at 11.5 µM] (inactive) | –
15 | CC/C=C/C/C=C/C/C=C/CCCCCCCC(=O)OCC | 26% (inactive) | –
16 | Cc1ccc2nc(CC(=O)c3ccc4ccccc4c3)c(=O)[nH]c2c1 | 3.17% [at 11.5 µM] (inactive) | –
17 | NS(=O)(=O)c1cc(Cl)c(Cl)c(S(N)(=O)=O)c1 | 6.14% [at 25.7 µM] (inactive) | –
18 | COc1ccc2c3c1OC1CC(O)C=C[C@@]31CCN(C)C2 (stereo partly specified) | 14% (inactive) | –
19 | O=C(CSc1nnc(-c2cnccn2)n1Cc1ccco1)c1ccc(Cl)c(Cl)c1 | -26.5% (inactive) | –
20 | CCNc1ncc2ncc(=O)n(Cc3cccc(OC)c3)c2n1 | -28.5% (inactive) | –
21 | Oc1c(CN2CCOCC2)ccc(CN2CCOCC2)c1O | -4.14% [at 11.5 µM] (inactive) | –
22 | FC(F)(F)c1ccc(CN2C[C@@H]3C(c4ccccc4)C4(c5ccccc5)CC3(C4)[C@H]2c2ccccc2)cc1 (stereo partly specified) | -19.1% (inactive) | –
23 | COc1ccccc1NC(=O)C1=C(C)NC2=C(C(=O)CCC2)C1c1ccc(C)o1 (stereo unspecified) | -15.5% (inactive) | –
24 | CCC(CCC(C)C1CCC2C3CC=C4CC(O)CC[C@@]4(C)C3CC[C@@]12C)C(C)C (stereo partly specified) | 13.9% (inactive) | –

Row | SMILES | activity, negative = inhibition | Potency
25 | COc1ccccc1CNc1cc(-c2ccccc2CN(C)C)ncn1 | 11.9% (inactive) | –
26 | Nc1nc2c(nc(Cl)n2C2OC(CO)C(O)C2O)c(=O)[nH]1 (stereo unspecified) | -5.51% (inactive) | –
27 | CC(=O)OCC(=O)[C@@]1(O)CCC2C3CCC4=CC(=O)CC[C@@]4(C)[C@]3(F)C(O)C[C@]21C (stereo partly specified) | -18% (inactive) | –
28 | O=C1NS(=O)(=O)c2ccccc21 | 13.6% (inactive) | –
29 | COc1ccc2[nH]cc(CCNc3nc(-c4cccc(NS(C)(=O)=O)c4)nc4ccccc34)c2c1 | -30.4% (inactive) | –
30 | N#CCC(=O)NC(=O)NCC1CC1 | 12.1% (inactive) | –
31 | COc1ccc(-c2nc3cnc(N(C)C)nc3n(Cc3cccs3)c2=O)cc1 | 31% (inactive) | –
32 | Fc1ccc2[nH]c3c(N4CCSCC4)ncnc3c2c1 | – | 12.6 µM (active)
33 | CCCn1c(-c2ccc(F)cc2)nc2c(NC3CCN(Cc4ccccc4)C3)nc(C)nc21 (stereo unspecified) | -14.2% (inactive) | –
34 | COCCn1c(=O)c(-c2cccc(F)c2)nc2cncnc21 | -9.32% (inactive) | –
35 | COC1[C@H](OC(N)=O)C(O)[C@H](Oc2ccc3c(O)c(NC(=O)c4ccc(O)c(CC=C(C)C)c4)c(=O)oc3c2C)OC1(C)C (stereo partly specified) | 14.4% (inactive) | –
36 | O=C(c1ccco1)N1CCN(c2cccc(Cl)c2)CC1 | 4.47% (inactive) | –
37 | O=C(NCCN1CCOCC1)c1c(F)c(F)c(F)c(F)c1F | -4.02% (inactive) | –
38 | CCC[C@@H]1C[C@@]1(CCC)[C@@H](NC(=O)c1ccccc1)c1ccc(C(=O)OC)cc1 | 23.3% (inactive) | –
39 | C/C(=C\C(=O)c1cccnc1)Nc1ccc(C)c(C)c1 | -5.4% (inactive) | –
40 | COc1ccccc1N1CCN(C[C@@H]2CN3C(=O)N(C)c4ccccc4C3=N2)CC1 | -15.9% (inactive) | –
41 | COC(=O)C1=C(C)NC2=C(C(=O)c3ccccc32)C1c1ccc(-c2ccc(C(=O)O)cc2)o1 (stereo unspecified) | – | 25.1 µM (active)
42 | COC(=O)C1=C(C)NC(=O)NC1/C=C/c1ccccc1 (stereo unspecified) | -11.3% (inactive) | –
43 | Fc1ccc(Br)cc1/C=N/n1cnnc1 | -23% (inactive) | –
44 | O=c1c(-c2ccc(F)cc2)nc2cnc(N3CCOCC3)nc2n1-c1ccccc1 | -29% (inactive) | –
45 | COCc1[nH]nc2c1C(C1C=CCCC1)C(C#N)=C(N)O2 (stereo unspecified) | -18.5% (inactive) | –
46 | CN(C)CCc1c[nH]c2ccc(Cn3cncn3)cc12 | 20.1% (inactive) | –
47 | CC(C)(O)CCC(O)[C@@](C)(O)C1CC[C@]2(O)C3=CC(=O)C4CC(O)C(O)C[C@]4(C)C3CC[C@]12C (stereo partly specified) | -0.972% (inactive) | –
48 | Cc1ccc(S(=O)(=O)NC(=O)NN2C[C@H]3CCC[C@@H]3C2)cc1 | 19.3% [at 25.7 µM] (inactive) | –

Row | SMILES | activity, negative = inhibition | Potency
49 | C=C[C@](C)(O)CCC1C(=C)CCC2[C@@](C)(CO)CCC[C@@]12C (stereo partly specified) | -12.1% (inactive) | –
50 | CC(=O)c1ccc(-n2nnnc2SCC(=O)N2CCN(C(=O)c3ccco3)CC2)cc1 | -14% (inactive) | –
51 | CN1CC(=O)N=C1N | 8.99% (inactive) | –
52 | CCCCCCCCCCCC(=O)O[C@H](CC(=O)O)C[N+](C)(C)C | 22.5% (inactive) | –
53 | O=C(CSc1nnc(-c2cccnc2)n1Cc1ccco1)c1ccc(Cl)c(Cl)c1 | 10.5% (inactive) | –
54 | COC(=O)[C@@]1(Cc2ccc(OC)cc2)[C@H]2c3cc(C(=O)N4CCCC4)n(Cc4ccc(C(F)(F)F)nc4)c3C[C@H]2CN1C(=O)c1ccccc1 | 2.03% (inactive) | –
55 | CCCOC(=O)c1[nH]c2c(c1C)C(=O)CC(c1cc(OC)c(OC)c(OC)c1)C2 (stereo unspecified) | – | 25.1 µM (active)
56 | Cc1cc(OCC(=O)O)c(Cl)cc1Cl | -16.5% [at 11.5 µM] (inactive) | –
57 | CC(C)=CCC/C(C)=C/CC/C(C)=C/CC/C(C)=C/CO | 4.61% (inactive) | –
58 | CC1C(O)CC2C(C(=O)O)=CO[C@@H](O[C@H]3OC(CO)C(O)C(O)C3O)C21 (stereo partly specified) | -6.74% (inactive) | –
59 | Cc1ccc(-n2ncc3c(N4CCN(c5ccc(F)cc5)CC4)ncnc32)c(C)c1 | -27.4% (inactive) | –
60 | NCCNCC1CCNCC1 | -16% [at 11.5 µM] (inactive) | –
61 | O=C(NCc1cccs1)c1ccc2c(c1)ncn2C1CCCC1 | -13.8% (inactive) | –
62 | CC(=O)OC1CCC2(O)CC1(C)CCC1C2CC1(C)C (stereo unspecified) | 0.411% (inactive) | –
63 | COC1C[C@@H](O[C@@H]2C(C)C(=O)OC(C)C(C)C(O)C(C)C(=O)[C@@]3(CO3)CC(C)C(OC3OC(C)CC(N(C)C)C3O)C2C)OC(C)[C@@H]1O (stereo partly specified) | 2.45% (inactive) | –
64 | COc1cccc(-c2nc(Nc3ccncc3)c3ccccc3n2)c1 | – | 15.8 µM (active)
65 | C/C(=C\C(=O)c1ccccc1)Nc1cccc(O)c1 | – | 7.94 µM (active)
66 | C=CC(=O)c1ccc2ccccc2c1 | – | 10 µM (active)
67 | CCCN1[C@H](C(=O)OC)C[C@@]2(O)[C@@H](O)[C@@H](O)[C@@H](O)C[C@@H]12 | 26.9% (inactive) | –
68 | O=C(NCCN1CCOCC1)c1ccc2c(c1)ncn2C1CCCC1 | – | 25.1 µM (active)
69 | CC1O[C@@H](Oc2c(-c3ccc(O)c(O)c3)oc3cc(O)cc(O)c3c2=O)C(O)C(O)C1O (stereo partly specified) | -4.83% (inactive) | –
70 | CC1OC(OCC2OC(Oc3c(-c4ccc(O)c(O)c4)oc4cc(O)cc(O)c4c3=O)C(O)C(O)C2O)[C@@H](O)C(O)C1O (stereo partly specified) | -4.89% (inactive) | –
71 | Cc1nc2ccccc2c(=O)n1CCCn1ccnc1 | -13.7% (inactive) | –

Reference: PubChem BioAssay AID995 (National Center for Advancing Translational Sciences (NCATS), 2007)
